Screens deposited in PubChem by several laboratories.
CR mimetic SO: caloric restriction mimetics inhibiting age-related superoxide in yeast; S. cerevisiae aged cells, superoxide DHE fluorescence; hits give low values; superoxide response (% of plate mean), % at 10 µM; 330,000 tested, 0.18% active; AID 2690;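 active = superoxide response under a set limit, about three screen SD below normal, cut at about 65% in these data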;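 also: yeast aged for seven days with compound at 30 °C before DHE staining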
HIF activator: HIF pathway transcriptional activation; U2OS HRE-luciferase reporter, luminescence; normalized: DMSO 0%, desferrioxamine 100%; activation, % at 7.5 µM (by protocol); 300,000 tested, 0.32% active; AID 1910;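 active = mean activation of at least 10% of the iron chelator positive control signal, with at least half of replicates also reaching 10%; inconclusive = mean and replicate majority disagree about reaching 10%; inactive = mean and most replicates under 10%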
HDAC3 inhib: inhibitors of human histone deacetylase 3. O15379. recombinant HDAC3, fluorogenic peptide/trypsin coupled, fluorescence. inhibition, % at 8.3 µM. 320,000 tested, 0.15% active; in the data active = inhibition above about 26%, passing the limit was not always enough; inconclusive = no clear call, values can overlap the other calls
Target sequence (O15379 whole entry, looked up): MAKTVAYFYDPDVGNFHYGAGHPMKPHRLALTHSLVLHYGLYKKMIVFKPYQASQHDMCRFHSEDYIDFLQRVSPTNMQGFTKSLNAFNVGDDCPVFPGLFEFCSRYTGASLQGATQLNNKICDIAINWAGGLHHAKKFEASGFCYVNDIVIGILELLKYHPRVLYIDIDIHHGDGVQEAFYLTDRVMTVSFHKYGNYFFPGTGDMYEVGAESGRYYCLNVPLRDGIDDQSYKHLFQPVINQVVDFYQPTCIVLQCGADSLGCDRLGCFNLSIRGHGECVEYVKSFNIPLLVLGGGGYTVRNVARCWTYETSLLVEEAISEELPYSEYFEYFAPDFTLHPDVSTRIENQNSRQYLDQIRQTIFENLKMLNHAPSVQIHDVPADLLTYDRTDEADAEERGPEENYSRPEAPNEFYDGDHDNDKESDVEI
LANA-H2A inh: blocks KSHV LANA binding to histone H2A/H2B. Q9QR71. cell-free LANA-H2A/H2B peptide, fluorescence polarization. inhibition, % (test concentration not listed). 320,000 tested, 0.6% active. AID 2629; in the data active = inhibition mostly above about 10%, no sharp cut-off; inactive = mostly below about 6.7%
Large screens that a line does not name were inactive. An excerpt weighted towards active compounds, which were near 1.2% of everything screened.

Clc1c(CSc2nc3ccccc3o2)nc2ccccn12	none
COc1cc(/C=N/NC(=O)c2ccccc2Cl)ccc1Oc1ccc([N+](=O)[O-])cn1	none
CNC(=O)c1c(NC(=O)c2ccco2)sc2c1CCC2	LANA-H2A inh 83
CCn1nc(C(=O)NNS(=O)(=O)c2ccc(C)cc2)c2ccccc2c1=O	none (no result: HIF activator)
CCCCOC(=O)c1ccc(NC(=S)NC(=O)c2c(Br)c(C)nn2C)cc1	HIF activator 41
COc1ccc(C2SCC(=O)N2c2ccc(F)cc2)cc1 (stereo unspecified)	none
COc1ccc(C(CNC(=O)c2cccc(S(=O)(=O)N3CCOCC3)c2)N2CCOCC2)cc1 (stereo unspecified)	none (no result: HIF activator)
O=C1CCCN2N=C(SCC(=O)Nc3cccc(Cl)c3)SC2=N1	LANA-H2A inh 26.5
Nc1ccc(C(=O)Nc2ccc3nc(-c4ccncc4)[nH]c3c2)cc1	HIF activator 256.1
Cc1cc(SCC(=O)OCC(=O)N2CCN(C(=O)c3ccco3)CC2)c(C)cc1Br	none
Cc1c(Cc2ccccc2)c(=O)oc2c(O)c(O)ccc12	none (no result: CR mimetic SO, HDAC3 inhib, LANA-H2A inh)
O=C(N/N=C/c1c(O)ccc2ccccc12)c1cccc(C(F)(F)F)c1	HIF activator 13.9
O=C(C1CCCN(S(=O)(=O)c2cccc3cccnc23)C1)N1CCN(c2ccc(F)cc2)CC1 (stereo unspecified)	LANA-H2A inh 24.8
O=C(COC(=O)Cc1c[nH]c2ccccc12)Nc1cccc2ccccc12	LANA-H2A inh 14.2
C#CCSc1nncn1C(=O)/C=C/c1ccccc1	HDAC3 inhib 73
COc1cc(N/N=C/c2ccccc2O)ncn1	HIF activator 10
CS(=O)(=O)N(CC(=O)NCCSc1ccc(Cl)cc1)c1ccc2c(c1)OCO2	LANA-H2A inh 19.2
CCOC(=O)[C@@H]1[C@H]2COc3cc(OC)ccc3[C@H]2N2C(=O)N(c3ccc(C(F)(F)F)cc3)C(=O)[C@]12C	HDAC3 inhib inconclusive (no result: HIF activator)
CC(C)(C)OC(=O)CNC(=O)c1[nH]cnc1C(=O)NCCCCCNC(=O)OC(C)(C)C	none
CCN(C[C@H]1N[C@@](CC)(C(=O)OC)[C@H]2C(=O)N(Cc3ccccc3)C(=O)[C@@H]12)C(=O)Nc1ccc(C(F)(F)F)cc1	LANA-H2A inh active (no result: HIF activator)
c1ccc(-c2nnc3sc(-c4cc5ccccc5o4)nn23)cc1	HIF activator 17
COc1ccc2oc(C(=O)N3CCN(C(=O)c4ccco4)CC3)c(C)c2c1	LANA-H2A inh 19.9
CCN1CCN(C(CNS(=O)(=O)c2ccc(OC)cc2)c2cccnc2)CC1 (stereo unspecified)	LANA-H2A inh 14 (no result: HDAC3 inhib)
COc1ccc(CC(=O)NNC(=O)COc2ccc(Cl)cc2C)cc1S(=O)(=O)N1CCOCC1	CR mimetic SO 65 (no result: HIF activator)
COC(CN(C)C(=O)c1ccc(CS(=O)(=O)c2ccccc2C)o1)OC	LANA-H2A inh 13.8
COc1ccc(OC(=O)c2cccnc2)cc1	none
Cc1nn(Cc2ccccc2Cl)c(C)c1C(=O)NCCN1C(=O)S/C(=C\c2ccccc2)C1=O	none
Cc1oc2c(cc(NS(=O)(=O)c3ccc(C(C)C)cc3)c3ccccc32)c1C(=O)O	LANA-H2A inh 26.2
CC(C)=N/N=C1\NC(=O)C(C)S1 (stereo unspecified)	none
CC(=O)NC(c1ccccc1)c1cc([N+](=O)[O-])c2cccnc2c1O (stereo unspecified)	none
C[C@@H](NC(=O)c1nc[nH]c1C(=O)N[C@@H](CCCCNC(=O)OC(C)(C)C)C(=O)OC(C)(C)C)c1ccccc1	HDAC3 inhib 34
CCCCCC(O)(c1ccc(OC)cc1)C(CN1CCOCC1)c1ccccc1 (stereo unspecified)	none
COc1cccc(/C=N/NC(=O)c2nc(-c3ccccc3)cc(-c3ccccc3)n2)c1O	HIF activator 10.9
CCOc1ccc(/C=N/NC(=O)c2ccccc2C)cc1CN1CC2CC(C1)c1cccc(=O)n1C2 (stereo unspecified)	none (no result: HIF activator)
Cn1ncc(Cl)c1C(=O)NCC1CCCO1 (stereo unspecified)	LANA-H2A inh 14
CCOC(=O)COn1c(=O)c(-c2ccc(F)cc2)[n+]([O-])c2ccccc21	none
COc1ccccc1C(=O)Nc1ccc2c(c1)nc1n2CCN(Cc2ccccc2)C1	LANA-H2A inh 16.3
COc1ccc(NC(=O)C2OC3OC(C)(C)OC3C3OC(C)(C)OC23)cc1 (stereo unspecified)	LANA-H2A inh 27.5
O=C(NCc1cccnc1)c1sc2ccccc2c1Cl	none
COc1ccc2[nH]c3c(c2c1)CCN1C(=O)C(CC(=O)NCCN2CCOCC2)C[C@H](C(=O)N2CCOCC2)[C@@]31C (stereo partly specified)	none (no result: HIF activator, HDAC3 inhib, LANA-H2A inh)
Cc1ccc(/C(O)=C/c2nc3cc(C)ccc3oc2=O)cc1	LANA-H2A inh 26.2
COCCn1c(-c2ccc(OC)cc2)cnc1SCC(=O)Nc1ccc(OC)cc1OC	HIF activator 21.5
COc1[nH]c(/N=C/c2ccccc2)c(C#N)c1C#N	LANA-H2A inh 44.0
Cc1cc(Cl)n2c(nc3cc(F)c(F)cc32)c1C#N	HIF activator 9.5 (no result: CR mimetic SO, HDAC3 inhib, LANA-H2A inh)
CSc1ccc(N=Nc2c(C)[nH]n(C)c2=O)cc1	none
Cc1noc(C)c1COC(=O)C1CC(O)CN1S(=O)(=O)c1ccc(Cl)cc1 (stereo unspecified)	HIF activator 61
CCOn1c(=O)c(-c2cccs2)[n+]([O-])c2ccccc21	none
COc1ccc(C(=O)NCCCn2ccnc2)cc1[N+](=O)[O-]	none
COc1ccc(S(=O)(=O)N(C)C[C@H]2Oc3ccc(NC(=O)c4ccncc4)cc3C(=O)N([C@H](C)CO)C[C@@H]2C)cc1	none (no result: HIF activator, HDAC3 inhib, LANA-H2A inh)
O=C(Oc1ccc([N+](=O)[O-])cc1)c1cccnc1	HDAC3 inhib 32.0
Cc1sc2ncnc(Sc3nnnn3-c3ccc(Cl)cc3)c2c1C	HIF activator 17
Cc1ccc(-c2csc3ncnc(-n4cnc5ccccc54)c23)cc1	none
CC(C)(C)c1ccc(SCCc2cccnc2)cc1	LANA-H2A inh 14
COCCn1c(-c2ccc(OC)cc2)cnc1SCC(=O)Nc1cc(C)on1	HDAC3 inhib inconclusive
CCOC(=O)C(NC(=O)c1ccccc1)(N1CCOCC1)C(F)(F)F (stereo unspecified)	none
O=C(O)CC1S/C(=N/N=C/c2ccccn2)NC1=O (stereo unspecified)	LANA-H2A inh 24
C[C@H](NC(=O)c1nc[nH]c1C(=O)N[C@@H](Cc1ccccc1)C(=O)OC(C)(C)C)c1ccccc1	HDAC3 inhib 28
COc1cccc(N2C(=NC(=O)CCC3CCCC3)SC3CS(=O)(=O)CC32)c1 (stereo unspecified)	none
CC(=O)Nc1ccc(C(=O)CSc2nc3ccccc3n2CC(=O)N2CCCC2)cc1	HDAC3 inhib 67
O=C1CCCC2=C1C(Cc1ccccc1)C1=C(CCCC1=O)O2	HIF activator 350.7
O=C(NCc1ccccn1)C(=O)NCC1OCCN1S(=O)(=O)c1ccc(F)cc1 (stereo unspecified)	none
Oc1c(C=C2N=c3ccccc3=N2)sc(=S)n1-c1ccccc1	HIF activator 22
COc1ccc(NC(=O)N2CCCC(C(=O)NCc3ccccc3F)C2)cc1 (stereo unspecified)	none
Cc1cccc(NC(=O)CN2C(=O)N/C(=C\c3ccc(-c4cccc(C(=O)O)c4)o3)C2=O)c1	LANA-H2A inh 112.6
O=C(N/N=C(\Cc1ncc[nH]1)c1ccccc1)c1ccccc1	HIF activator 25.2
O=C(COC(=O)C1CC(O)CN1S(=O)(=O)c1ccc(Cl)cc1)c1ccccc1 (stereo unspecified)	none
CCN1/C(=C2\SC(=S)N(Cc3ccccc3)C2=O)Sc2ccccc21	none
O=C(CCCCCN1C(=O)CCC1=O)Nc1ccc(Cl)c(C(F)(F)F)c1	none
Nc1ncnc2c1C(c1ccccc1)c1c(ccc3ccccc13)O2 (stereo unspecified)	none (no result: HIF activator)
